Screening results: PubChem BioAssay, National Center for Advancing Translational Sciences (NCATS)
Most compounds without a hit are left out; they make up all but 8.7% or so of the library.
HP1b chromo inh: HP1-beta chromodomain-methylated histone interaction inhibition. P83916. AlphaScreen HP1-beta / biotin-H3K9me3 peptide binding. Potency, µM (top dose mostly 114 µM), without a hit: at the highest dose activity change, negative = inhibition, most hits filed as inhibitors. 390,000 tested, 0.56% active; also: nearly all actives have a fitted effect of over 70% in size
Target sequence (P83916 whole entry, looked up): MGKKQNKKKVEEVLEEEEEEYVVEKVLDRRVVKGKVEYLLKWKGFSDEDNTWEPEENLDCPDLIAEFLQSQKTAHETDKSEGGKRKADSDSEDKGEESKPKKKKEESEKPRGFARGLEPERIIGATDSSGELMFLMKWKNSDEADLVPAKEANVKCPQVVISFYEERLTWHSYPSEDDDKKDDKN
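HP1-beta protein (50 nM final) preincubated 30 min at room temperature with biotinylated H3(1-18)K9me3 peptide (50 nM) in PBS pH 7.4, 0.01% Tween-20, then compound added for 30 min. AlphaScreen streptavidin donor/nickel chelate acceptor beads (10 ug/mL final), 30 min dark, luminescence read.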
G9a inh: blocks human histone lysine methyltransferase G9a. AID 504332. G9a H3K9 monomethylation, AlphaScreen, 2 h. 350,000 tested, 8.8% active. Potency, µM (titrated, usually from 102 µM), inactives show at the highest dose activity, negative = inhibition, most hits filed as inhibitors. Q96KQ7; also: % is scaled to controls: 0 for no effect and ±100 for the full control effect; nearly all actives have a fitted effect of over 75% in size
Target sequence (Q96KQ7 913-1193 limits assumed): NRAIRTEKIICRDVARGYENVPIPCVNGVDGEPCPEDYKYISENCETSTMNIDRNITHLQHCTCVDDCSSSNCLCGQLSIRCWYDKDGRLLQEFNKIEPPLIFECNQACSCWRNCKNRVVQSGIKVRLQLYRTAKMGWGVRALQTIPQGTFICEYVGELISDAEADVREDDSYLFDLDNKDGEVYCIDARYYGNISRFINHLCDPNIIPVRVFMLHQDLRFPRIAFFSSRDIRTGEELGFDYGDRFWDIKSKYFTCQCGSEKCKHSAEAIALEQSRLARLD
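Step 1: enzyme (final 20 nM) with compound, 15 min RT. Step 2: substrate peptide 500 nM and SAM 20 uM, 2 h RT. Step 3: anti-H3K9me1 antibody and AlphaScreen beads, 10 min, then plate read.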
JMJD2A Tudor inh: JMJD2A Tudor domain (human) inhibition | O75164 | AlphaScreen JMJD2A-Tudor / H3K4me3 peptide binding | Potency, µM (top dose mostly 114 µM), for the others: at the top dose activity change, negative = inhibition, hits mostly inhibitors | 390,000 tested, 4.4% active | AID 504339; also: % is scaled to controls: 0 for no effect and ±100 for the full control effect; nearly all actives have a fitted effect of over 50% in size
BAZ2B inh: blocks human BAZ2B; Q9UIF8; AlphaScreen BAZ2B-H3K14Ac peptide displacement; Potency, µM (top dose mostly 114 µM), inactives show at the highest dose activity change, negative = inhibition, hits mostly inhibitors; 360,000 tested, 4.4% active; also: % is scaled to controls: 0 for no effect and ±100 for the full control effect; nearly all actives have a fitted effect of over 60% in size
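AlphaScreen displacement: compounds (up to 110uM) incubated 30 min at room temperature with a preformed 50 nM BAZ2B/50 nM biotinylated H3K14Ac peptide complex in PBS pH 7.4 with Tween-20. Donor and acceptor beads at 10 ug/mL final added, 20 min light-protected before reading.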
Sfp PPTase inh: Sfp phosphopantetheinyl transferase inhibition; Q9F4F7; Biochemical Sfp PPTase activity, qHTS; Potency, µM, without a hit: largest response in the series, negative = inhibition, actives largely listed as inhibitors; 310,000 tested, 3.5% active; AID 1490;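 also: the enzyme is Sfp with the accession as filed and its product quenches rhodamine fluorescence; 0% = enzyme reaction without inhibitor and -100% = no enzyme wells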
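Buffer: 50 mM Hepes-Na pH 7.6, 10 mM MgCl2, 0.01% Nonidet P-40, 0.01% BSA. Enzyme 15 nM, pre-exposed to compound 15 min; substrates then added and fluorescence change tracked over 30 min.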
12-LOX inh: blocks human arachidonate 12S-lipoxygenase | 580,000 tested, 1.1% active | P18054 | purified 12hLO, xylenol orange hydroperoxide absorbance | Potency, µM (series often up to 108 µM), without a hit: at the highest dose activity change, negative = inhibition, usual class: inhibitors; also: % is scaled to controls: 0 for no effect and ±100 for the full control effect
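Purified human 12hLO (150 nM final) in 25 mM Hepes, 0.01% Triton X-100, pH 7.0 was preincubated 15 min at room temperature with compound. Then 40 uM arachidonic acid was added, 30 min. Hydroperoxide was read by Fe-XO absorbance ratio 573/405 nm.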
Numbers without * were called inactive; ? = inconclusive; · = no result shown; [ ] = another dose, or the depositor's remark. Calls follow the shape of the dose curve; as a rule, active = well fitted curve in the direction sought with a large enough effect; inconclusive = small, poorly fitted or top-dose-only effect, or another doubt; inactive = no such curve, though single readings can be large; an effect the other way counts as inactive or inconclusive. Potency is read from the fitted curve at half-maximal effect.

SMILES | HP1b chromo inh | G9a inh | JMJD2A Tudor inh | BAZ2B inh | Sfp PPTase inh | 12-LOX inh
CCOCCCn1c(=S)[nH]c2cc(C(=O)N3CCC(C(N)=O)(N4CCCCC4)CC3)ccc2c1=O | 47% | ? | 22µM* | 2% | -10% | 0%
COc1c(F)c(F)c(C(=O)Nc2ccc(N3CCN(Cc4ccccc4)CC3)cc2)c(F)c1F | -2% | 18µM* | -23% | -32% | 20% | ?
C(=Nc1cccc2c(N=Cc3ccco3)cccc12)c1ccco1 | -5% | 40µM* | -32% | 28µM* | -11% | ·
O=c1[nH]c(=S)n(-c2ccc(Br)cc2)c2ncccc12 | 37% | · | -18% | · | · | ?
CNC(=O)CN(C)C(=O)c1coc(COc2ccc3ccc(OC)cc3c2)n1 | · | · | · | · | · | 73%
CN(C)CCCN1C(=O)c2cc3ccccc3cc2C1=O | 10% | 23% | 0% | -11% | 22% | -5%
O=C(N/N=C/c1c(O)ccc2ccccc12)Nc1ccccc1 | 41% | · | -30% | · | · | 379%
Cc1cccc(Nc2ccc(S(=O)(=O)N3CCOCC3)cc2[N+](=O)[O-])c1 | ? | ? | 10µM* | ? | · | ?
C#CCOc1c(Cl)cc(/C=C2/C(=O)ON=C2C)cc1OCC | 4% | 40µM* | -13% | -36% | 79µM* | 45µM*
Cc1ccc(CN2CCN(Cc3ccccn3)CC2CCO)cc1 (stereo not drawn) | 32% | 1% | -12% | 56µM* | -21% | 6%
O[C@@H]1CN(Cc2ccc(-c3ccn[nH]3)o2)CC[C@H]1c1ccc2c(c1)OCO2 | · | · | · | · | · | 70%
NS(=O)(=O)c1ccc(NC(=O)CSC2CCCCC2)cc1 | -18% | ? | 28µM* | -1% | 13% | 34%
O=C(c1cc2nc(-c3ccco3)cc(C(F)(F)F)n2n1)N1CCN(c2ccccc2)CC1 | 11% | 45µM* | -27% | ? | -15% | -12%
Cc1ccc(NC(=O)C2C3CCCCC32)cc1[N+](=O)[O-] (stereo not drawn) | -8% | · | ? | 20µM* | -8% | 3%
Cc1cc(C)c(C(=O)c2ccccc2)cc1C(=O)c1ccccc1 | · | · | · | · | · | -15%
CN1c2ccsc2/C(=N/NC(=O)c2c(F)cccc2F)CS1(=O)=O | 29% | 45%[59 µM] | ? | -27% | -6% | 0%
COC(=O)CSc1nc(N)c(C#N)c(-c2ccco2)c1C#N | 30% | -6%[59 µM] | -6% | -1% | -29% | 12%
Cc1ccc(/C=N/NC(=O)c2ccc(-c3ccccc3)cc2)o1 | 9% | 21% | -21% | 2% | 16% | -12%
N#Cc1c(NC(=O)c2cnn3cccnc23)sc2c1CCCC2 | -5% | 40µM* | -7% | -16% | 45µM* | -16%
Cc1ccccc1OCc1nc2ccc(S(=O)(=O)N3CCOCC3)cc2[nH]1 | -43% | 3.5µM* | ? | ? | 40µM* | -30%
COC(=O)C(=O)/C=C(\O)c1c(C)cc(C)cc1C | 8% | 18µM* | ? | 79µM* | -13% | 111%
O=C(c1cnc2c(c1)N(C(=O)CCc1ccccc1)CCC2)N1CCC(c2ccccc2)CC1 | · | · | · | · | · | 18%
CC(=O)Nc1c(O)cc(Br)c2nonc12 | 16%[57 µM] | · | -18%[57.1 µM] | · | · | ·
COCCNC(=O)/C(C#N)=C/c1cc(Br)c(O)c(OC)c1 | 1% | 14µM* | -9% | -12% | -4% | 63%
CC1CCN(CCCCOc2ccc(C(=O)c3ccccc3)cc2)CC1 | -1% | 35µM* | -21%[11.4 µM] | -14% | -23% | -8%
SMILES | HP1b chromo inh | G9a inh | JMJD2A Tudor inh | BAZ2B inh | Sfp PPTase inh | 12-LOX inh
COC(=O)c1c(C)[nH]c(O)c1C=Nc1ccc(C#N)cc1 | 17% | 18µM* | ? | 100µM* | 45µM* | -12%
Cn1c(-c2ccc(Cl)cc2Cl)cc2ccccc21 | · | · | · | · | · | 4%
O=C(COC(=O)c1cnccn1)Nc1ncc(C(F)(F)F)cc1Cl | -6% | · | -27% | · | · | 5µM*
COc1ccc(C(C)=O)cc1CSc1nc2cc(C(=O)O)ccc2c(=O)n1Cc1ccccc1 | 15% | ? | -31% | 50µM* | -8% | -20%
COc1ccc(N2CCN(C(=O)C(=O)c3cn(CC(=O)N4CCOCC4)c4ccccc34)CC2)cc1 | 8% | · | -26% | -17% | 1% | 5%
COc1ccc(-c2nc(C)c(C(=O)N3CCN(C(C#N)c4ccc(F)cc4)CC3)s2)cc1 (stereo not drawn) | · | · | · | · | · | 23%
Cc1nnc(C)n1/N=C/c1cccn1C | -7% | -6%[59 µM] | -34%[11.4 µM] | -2% | 20% | 46%
Cc1cc2c(c(=O)n1CCN(C)C)C(c1ccncc1)C(C#N)=C(N)O2 (stereo not drawn) | 2% | 3%[12.7 µM] | -4% | 0% | 12% | -8%
O=C(Nc1cccc(NC(=O)c2cncc(Br)c2)c1)c1cncc(Br)c1 | 44% | 45µM* | -9% | -4% | -12% | 0%
COCCN1C(=O)[C@H]2CN(Cc3ccccc3C(F)(F)F)C[C@H]2C1=O | · | · | · | · | · | 27%
O=C(CSc1ncn[nH]1)c1ccc2c(c1)OCO2 | 26% | 6%[12.7 µM] | 32µM* | 11% | -5% | ?
CCOc1cc2c(cc1NC(=O)Cc1ccc(OC)cc1)OC(C)C2 (stereo not drawn) | · | · | · | · | · | 6%
COc1ccccc1N(CC(=O)NC(C)(C)C)S(=O)(=O)c1cccs1 | -4% | -13% | 56µM* | 1% | -13% | -15%
O=C(NC(c1ccc(Cl)cc1)c1cc(Cl)c2cccnc2c1O)c1cccnc1 (stereo not drawn) | 32% | 11%[59 µM] | -21% | 3% | 6% | -7%
Cn1c(=O)[nH]c(=O)c2c1nc(N1CCN(Cc3ccc(F)cc3)CC1)n2C/C=C/c1ccccc1 | · | · | · | · | · | -27%
CN(CC(=O)Nc1c(Cl)cccc1Cl)C(=O)CCC(=O)c1ccccc1 | 35% | 50µM* | -1% | 2% | · | 2%
Cc1cc(C(F)F)nn1CC(=O)NC1C(=O)N2C(C(=O)O)=C(CSc3nnnn3C)CSC12 (stereo not drawn) | 22% | 35µM* | -2% | 56µM* | 56µM* | -8%
Cc1cc(NC(=O)Cn2cc([N+](=O)[O-])cn2)no1 | 46% | 50µM* | 3% | -15% | -18% | -26%
CCOC(=O)c1c(NC(=O)CSc2nc3ccccc3o2)sc(C)c1C | 48% | 11%[2.33 µM] | -4% | -5% | 45µM* | 2%
COCC(=O)N(C)[C@H]1C[C@H]2c3cc(-c4ccccc4)ccc3CCN2C(=O)[C@H]1[C@H](C)O | 22% | · | -17% | · | · | 4%
